High-throughput results deposited in PubChem BioAssay by SRMLSC.
Sampled rows, rich in hits. Any-hit rate of the full collection: about 6.8%.
Abs 340nm: compound light absorbance at 340 nm, profiling panel, artefact control, biochemical, MLSMR library, data from PS, PMK, MK assays; compound absorbance at 340 nm, fold over control; fold change at 10 µM; 65,000 tested, under 10 active;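 active = at 10 µM dose, initial 340 nm absorbance at least 2 fold that of control wells; inactive = change under 2 fold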;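 note: initial absorbance extrapolated from kinetic A340 decline of NADH oxidation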
NADH coupling: inhibitors of PK/LDH coupling enzymes, profiling panel, artefact control, biochemical, MLSMR library | coupled PK/LDH NADH assays, four targets | IC50, µM (titrated, usually from 10 µM) | 65,000 tested, 0.02% active;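 active = single-dose screening hits from any of four coupled enzyme assays that gave an IC50 when retested across doses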;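 note: the DPM-DC format reads NADH fluorescence rather than 340 nm absorbance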
Fluor 339 460: intrinsic fluorescence of library compounds, ex339/em460 – biochemical, MLSMR library, data from DPM-DC assay, artefact control, profiling panel; compound autofluorescence, ex339/em460 nm, NADH buffer; hits give high values; 1 = no-compound wells, NADH background; 65,000 tested, 5.5% active; fluorescence fold increase at 10 µM;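 active = at 10 µM, mean starting fluorescence two-fold or more over control wells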;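 note: signal is the first read of a kinetic run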
MK inhibit: S. pneumoniae MK inhibitors, primary screen, biochemical, PK/LDH-coupled NADH absorbance; mevalonate kinase [Streptococcus pneumoniae D39]; purified MK, PK/LDH-coupled NADH absorbance 340 nm; inhibition, % at 10 µM; 65,000 tested, 0.48% active; AID 555, 2006;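 active = ranked among the strongest by inhibition in the single 10 µM screen, a fixed top-ranked set picked for dose follow-up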
Spn DPM-DC inh: S. pneumoniae DPM-DC inhibitors, primary screen, biochemical, PK/LDH-coupled NADH fluorescence; diphosphomevalonate decarboxylase (Streptococcus pneumoniae D39); calls only at 10 µM; 65,000 tested, 0.49% active; AID 556, 2006; purified DPM-DC;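 active = the 320 compounds with the highest percent inhibition in the single-dose primary screen, excluding strongly autofluorescent ones, cut at about 32% in these data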;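 note: kinetic rate of NADH fluorescence loss reporting ADP formed by the decarboxylase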
PMK inhibit: S. pneumoniae PMK inhibitors, primary screen, biochemical, mevalonate pathway, pilot trial included; AID 539, 2006; phosphomevalonate kinase (Streptococcus pneumoniae D39); 65,000 tested, 0.49% active; inhibition, % at 10 µM; purified PMK, PK/LDH-coupled NADH absorbance 340 nm;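 active = top-ranked compounds by inhibition in the single 10 µM screen, taking a fixed number of the strongest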
Large screens that a line does not name were inactive.

c1ccc2c(c1)[nH]c1c(N3CCN(C4CCCCC4)CC3)ncnc12	Fluor 339 460 2.3 (not shown: Spn DPM-DC inh)
CCC(Sc1ccc2nnc(-c3ccc(F)cc3)n2n1)C(=O)O (centres undefined)	Fluor 339 460 2.05
O=C(Nc1ccc(-c2noc(COc3ccccc3Cl)n2)cc1)c1ccco1	PMK inhibit 32
Cc1cc(C)n2nc3nc4c(cc3c2n1)CCCC4	Fluor 339 460 2.2 (not shown: Spn DPM-DC inh)
Cc1ccc(-c2c(C)c(-c3ccc(F)cc3)nc(N)c2C#N)o1	Fluor 339 460 3
CCOC(=O)COc1ccc2cc(C(=O)OCC)c(=O)oc2c1	Fluor 339 460 2.3 (not shown: Spn DPM-DC inh)
COc1ccccc1-c1c(C)nn2c(C)cc(C)nc12	none
Cc1cc(C)n(-c2ccc(C(=O)Nc3nc4ccccc4s3)cc2)n1	Fluor 339 460 3.3
COCCNc1oc(-c2ccc(Cl)cc2)nc1C#N	Fluor 339 460 2.4 (not shown: Spn DPM-DC inh)
O=C1c2ccccc2N2C(=O)c3ccccc3C2N1Cc1ccco1 (centres undefined)	none
Cc1cc2nn(-c3cccc4ccccc34)nc2cc1N	Fluor 339 460 3.6 (not shown: Spn DPM-DC inh)
COC(=O)c1c(N)n(-c2ccc(NC(C)=O)cc2)c2nc3ccccc3nc12	Fluor 339 460 3.8 (not shown: Spn DPM-DC inh)
C#C[C@]1(O)CC[C@H]2[C@@H]3CCc4cc(O)ccc4[C@H]3CC[C@@]21C	none
O=C(Cn1nnc(-c2ccccc2NC(=O)c2cccs2)n1)Nc1ccccc1	Fluor 339 460 2.4
O=C(CSc1ccc2nnc(-c3ccccn3)n2n1)N1CCN(c2ccccc2)CC1	none
Cn1c(NCc2c[nH]c3ccccc23)nc2ccccc21	none
Cn1c(CN2CCOCC2)nnc1SCC(=O)NCCc1ccccc1	none
O=C(Nc1ccc(N2CCOCC2)cc1)C1CCCN(S(=O)(=O)c2cccc(C(F)(F)F)c2)C1 (centres undefined)	none
Cc1cc(NC(=O)CN2CCCC2c2nc3ccccc3s2)no1 (centres undefined)	none
COC(=O)C1=C(C)N(C)C(C)=C(C(=O)OC)C1c1ccc(C(=O)OC)cc1	none
c1ccc(N2CCN(Cc3ccsc3)CC2)nc1	none
O=C(CN1C(=O)NC2(CCc3ccccc32)C1=O)Nc1cc(C(F)(F)F)ccc1N1CCOCC1 (centres undefined)	none
COC(=O)Cn1c(=O)c2c(nc3n2CC(C)CN3c2ccc(C)c(C)c2)n(C)c1=O (centres undefined)	none
CC1CCCC(N2C(=O)NC(NC(=O)c3ccco3)(C(F)(F)F)C2=O)C1C (centres undefined)	none
CCOCCCn1c(=NC(=O)c2cccnc2)c(C(=O)OCC)cc2c(=O)n3ccccc3nc21	Fluor 339 460 3.63 (not shown: Spn DPM-DC inh)
Cn1c(Cn2c(=O)sc3ccccc32)nnc1SCC(=O)NCCc1ccccc1	none
CCN(c1c(C)n(C)n(-c2ccccc2)c1=O)S(C)(=O)=O	none
O=C(Cn1cc(C(F)(F)F)ccc1=O)N1CCN(S(=O)(=O)c2ccccc2)CC1	PMK inhibit 27
Cc1cccn2c(=O)c3cc(C(=O)NCc4ccco4)c(=N)n(C(C)C)c3nc12	Fluor 339 460 2.3 (not shown: Spn DPM-DC inh)
COc1ccc(C(=O)CCC(=O)N2CCN(c3ccc(N4CCOCC4)nn3)CC2)cc1	Fluor 339 460 2.1 (not shown: Spn DPM-DC inh)
O=C(CN1CCCCC1)Nc1cccc(Br)c1	none
CCOC(=O)c1cn(CC)c2cc(N3CCCCC3)c(F)cc2c1=O	none
Cc1c(O)c(CN2CCCC(C)C2)cc2c3c(c(=O)oc12)CCC3 (centres undefined)	Fluor 339 460 2.5 (not shown: Spn DPM-DC inh)
Cc1ccc(S(=O)(=O)NCCN=C(CN2CCCC2)NS(=O)(=O)c2ccc(C)cc2)cc1	none
COc1ccccc1-n1c(SCC(=O)N2CCCCC2)nnc1-c1ccccc1O	PMK inhibit 27.0
COc1ccccc1N1CCN(Cc2ccc(OC)c(OC)c2OC)CC1	MK inhibit 47.0
O=C(c1ccc2c(c1)OCCCO2)c1cccs1	none
CCOc1cc(S(=O)(=O)NCCc2ccccc2C)c(OCC)cc1-n1cnnn1	Fluor 339 460 3.9 (not shown: Spn DPM-DC inh)
CC(=NCc1ccco1)c1c(C)[nH]n(-c2nc3ccccc3s2)c1=O	Spn DPM-DC inh active
Cc1cc(C)n2nc3nc(N4CCCC4)nc(-c4ccccc4)c3c2n1	Fluor 339 460 3.2
COc1ccc(CCNc2cc(=O)[nH]c(N)n2)cc1	none
O=C(OCC(=O)N1CCOCC1)c1ccc[nH]c1=O	none
O=C(NC1CCCC1)c1cnn2c(C(F)(F)F)cc(-c3ccc4c(c3)OCO4)nc12	Fluor 339 460 2.14
CCCS(=O)(=O)N1CCN(Cc2ccccc2OCC)CC1	none
COc1cccc(/C=C2/CN(C)CC3=C2OC(N)=C(C#N)C3c2cccc(OC)c2)c1 (centres undefined)	none
Cc1ccc2cc(CCNC(=O)C(C)(C)C)c(=O)[nH]c2c1	none
CCOC(=O)c1c(NC(=O)c2noc3c2CCCC3)sc2c1CCCC2	none
C=CCn1c(N)c(C(=O)Nc2ccccc2)c2nc3ccccc3nc21	none
Cc1noc2nc(-c3cccs3)cc(-c3nnc4n3CCCCC4)c12	Fluor 339 460 2.07 (not shown: Spn DPM-DC inh)
Cc1cc(C(=O)N2CCN(C(=O)C3CCCO3)CC2)no1 (centres undefined)	none
CC(=O)OC1CSc2nc3ccccc3n2C1 (centres undefined)	none
COc1ccc(-n2nc3ccc(NS(C)(=O)=O)cc3n2)cc1Cl	Fluor 339 460 3.8 (not shown: Spn DPM-DC inh)
COc1ccc(C)cc1NC(=O)CCC(=O)Nc1ccc2nc(N3CCN(C)CC3)cc(C)c2c1	Fluor 339 460 2.5
COc1ccc2cc(C(c3nnnn3C3CCCC3)N3CCc4ccccc4C3)c(=O)[nH]c2c1 (centres undefined)	none
O=C(O)CSc1cccc2cccnc12	Fluor 339 460 2.2 (not shown: Spn DPM-DC inh)
COC(=O)c1ccc(Nc2cc(C)nc(-c3ccccc3O)n2)cc1	MK inhibit 81, Spn DPM-DC inh active
CSc1nnc(NC(=O)C2CCCCC2)s1	none (no result: PMK inhibit)
CCC1CCc2c(sc(NC(=O)c3ccoc3C)c2C(N)=O)C1 (centres undefined)	Fluor 339 460 2.1 (not shown: Spn DPM-DC inh)
Cc1cc(NCCCN2CCOCC2)n2ncc(-c3ccc(Cl)cc3)c2n1	Fluor 339 460 3.9 (not shown: Spn DPM-DC inh)
O=S(=O)(c1ccc(F)cc1)N1CCC(N2CCCC2)CC1	MK inhibit 50
CCC(=O)Nc1cccc(NC(=O)CSc2nnnn2Cc2ccccc2)c1	Spn DPM-DC inh active
Cc1cc(C(=O)OCCO)c(C#N)c(N)n1	Fluor 339 460 2.9 (not shown: Spn DPM-DC inh)
CCOC(=O)c1oc2ccccc2c1NC(=O)COc1cccc(OC)c1	Fluor 339 460 2.9
CCOc1cc(S(=O)(=O)NCCc2cccc(C)c2)c(OCC)cc1-n1cnnn1	Fluor 339 460 3.7 (not shown: Spn DPM-DC inh)
N#Cc1nc(-c2ccco2)oc1NCc1ccc(F)cc1	Fluor 339 460 3.3
